Among the targets are SNU13 (UniProt P55769); XRCC5 (UniProt P13010); SF3B1 (UniProt O75533); TPPP3 (UniProt Q9BW30); MEPE (UniProt Q9NQ76); CCT2 (UniProt P78371); AIF1L (UniProt Q9BQI0); B4GALNT4 (UniProt Q76KP1); CCT4 (UniProt P50991); TRIM28 (UniProt Q13263); SMC4 (UniProt Q9NTJ3).
Test in all cases: cross-linking mass spectrometry
Holding throughout (details): DSSO, not determined

Sequence of UniProt Q9NQ76 (Q9NQ76 whole entry): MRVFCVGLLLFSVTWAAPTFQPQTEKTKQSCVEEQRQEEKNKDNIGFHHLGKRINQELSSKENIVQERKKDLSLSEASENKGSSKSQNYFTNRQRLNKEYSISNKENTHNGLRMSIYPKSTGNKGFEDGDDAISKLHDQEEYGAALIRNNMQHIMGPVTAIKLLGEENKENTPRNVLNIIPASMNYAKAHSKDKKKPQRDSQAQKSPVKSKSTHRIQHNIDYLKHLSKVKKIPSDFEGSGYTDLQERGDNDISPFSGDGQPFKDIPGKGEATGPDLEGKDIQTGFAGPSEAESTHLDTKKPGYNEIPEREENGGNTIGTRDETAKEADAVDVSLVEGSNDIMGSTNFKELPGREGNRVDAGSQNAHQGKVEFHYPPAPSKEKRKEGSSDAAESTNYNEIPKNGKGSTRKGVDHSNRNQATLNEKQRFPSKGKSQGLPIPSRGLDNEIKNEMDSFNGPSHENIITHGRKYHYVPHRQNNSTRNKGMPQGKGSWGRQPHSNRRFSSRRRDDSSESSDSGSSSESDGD
Sequence of TCP1 (P17987 whole entry): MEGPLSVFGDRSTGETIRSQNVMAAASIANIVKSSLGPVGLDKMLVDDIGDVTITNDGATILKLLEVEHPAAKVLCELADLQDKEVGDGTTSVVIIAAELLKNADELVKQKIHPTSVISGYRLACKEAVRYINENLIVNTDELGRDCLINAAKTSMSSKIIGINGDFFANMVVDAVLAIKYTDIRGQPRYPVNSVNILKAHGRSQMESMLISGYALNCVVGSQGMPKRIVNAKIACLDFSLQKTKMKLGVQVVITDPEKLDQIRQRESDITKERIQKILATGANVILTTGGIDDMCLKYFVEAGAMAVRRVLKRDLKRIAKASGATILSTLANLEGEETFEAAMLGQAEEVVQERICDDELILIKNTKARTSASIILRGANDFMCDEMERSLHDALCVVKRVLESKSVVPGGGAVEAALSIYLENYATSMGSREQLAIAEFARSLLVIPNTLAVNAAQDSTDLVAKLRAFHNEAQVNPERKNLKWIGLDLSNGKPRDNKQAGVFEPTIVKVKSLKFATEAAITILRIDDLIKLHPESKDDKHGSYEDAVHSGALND
Sequence of UniProt Q13263 (Q13263 whole entry): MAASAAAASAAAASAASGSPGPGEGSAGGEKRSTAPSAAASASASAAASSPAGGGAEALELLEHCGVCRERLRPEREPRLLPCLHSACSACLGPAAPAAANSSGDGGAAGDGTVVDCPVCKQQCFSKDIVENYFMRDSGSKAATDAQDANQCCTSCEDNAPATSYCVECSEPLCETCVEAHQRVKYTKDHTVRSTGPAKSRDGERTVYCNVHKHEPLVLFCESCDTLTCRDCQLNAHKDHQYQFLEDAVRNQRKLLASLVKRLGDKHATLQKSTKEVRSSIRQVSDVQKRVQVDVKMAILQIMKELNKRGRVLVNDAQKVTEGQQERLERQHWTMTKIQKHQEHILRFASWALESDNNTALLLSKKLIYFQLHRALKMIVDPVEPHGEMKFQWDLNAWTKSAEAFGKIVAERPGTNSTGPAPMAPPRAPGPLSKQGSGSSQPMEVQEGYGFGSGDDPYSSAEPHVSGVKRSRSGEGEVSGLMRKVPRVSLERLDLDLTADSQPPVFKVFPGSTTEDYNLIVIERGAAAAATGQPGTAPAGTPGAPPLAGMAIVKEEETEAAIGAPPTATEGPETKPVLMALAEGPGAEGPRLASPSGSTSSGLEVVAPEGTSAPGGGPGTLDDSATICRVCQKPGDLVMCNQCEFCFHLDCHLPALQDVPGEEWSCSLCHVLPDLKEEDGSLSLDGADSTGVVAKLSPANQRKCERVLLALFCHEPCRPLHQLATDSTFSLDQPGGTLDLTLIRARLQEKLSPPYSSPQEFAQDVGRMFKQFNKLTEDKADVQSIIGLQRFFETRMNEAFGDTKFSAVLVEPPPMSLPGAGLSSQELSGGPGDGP
Sequence of CLEC4F (Q8N1N0 whole entry): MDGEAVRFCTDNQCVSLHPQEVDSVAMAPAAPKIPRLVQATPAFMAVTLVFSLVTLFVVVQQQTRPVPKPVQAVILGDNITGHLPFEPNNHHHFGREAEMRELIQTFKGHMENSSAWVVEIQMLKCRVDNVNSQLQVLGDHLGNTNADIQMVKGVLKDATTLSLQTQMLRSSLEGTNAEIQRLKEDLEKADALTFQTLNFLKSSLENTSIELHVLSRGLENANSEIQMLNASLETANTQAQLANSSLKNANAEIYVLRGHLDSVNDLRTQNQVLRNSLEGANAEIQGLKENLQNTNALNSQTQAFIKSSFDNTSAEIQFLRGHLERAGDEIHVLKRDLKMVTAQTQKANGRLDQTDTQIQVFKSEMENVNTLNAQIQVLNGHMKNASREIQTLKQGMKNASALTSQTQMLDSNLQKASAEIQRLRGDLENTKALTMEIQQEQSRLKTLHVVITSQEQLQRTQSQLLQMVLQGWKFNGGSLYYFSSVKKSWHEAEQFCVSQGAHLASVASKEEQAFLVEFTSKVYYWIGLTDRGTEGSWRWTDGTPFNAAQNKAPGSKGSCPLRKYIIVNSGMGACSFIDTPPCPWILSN
Sequence of SMC2 (O95347 whole entry): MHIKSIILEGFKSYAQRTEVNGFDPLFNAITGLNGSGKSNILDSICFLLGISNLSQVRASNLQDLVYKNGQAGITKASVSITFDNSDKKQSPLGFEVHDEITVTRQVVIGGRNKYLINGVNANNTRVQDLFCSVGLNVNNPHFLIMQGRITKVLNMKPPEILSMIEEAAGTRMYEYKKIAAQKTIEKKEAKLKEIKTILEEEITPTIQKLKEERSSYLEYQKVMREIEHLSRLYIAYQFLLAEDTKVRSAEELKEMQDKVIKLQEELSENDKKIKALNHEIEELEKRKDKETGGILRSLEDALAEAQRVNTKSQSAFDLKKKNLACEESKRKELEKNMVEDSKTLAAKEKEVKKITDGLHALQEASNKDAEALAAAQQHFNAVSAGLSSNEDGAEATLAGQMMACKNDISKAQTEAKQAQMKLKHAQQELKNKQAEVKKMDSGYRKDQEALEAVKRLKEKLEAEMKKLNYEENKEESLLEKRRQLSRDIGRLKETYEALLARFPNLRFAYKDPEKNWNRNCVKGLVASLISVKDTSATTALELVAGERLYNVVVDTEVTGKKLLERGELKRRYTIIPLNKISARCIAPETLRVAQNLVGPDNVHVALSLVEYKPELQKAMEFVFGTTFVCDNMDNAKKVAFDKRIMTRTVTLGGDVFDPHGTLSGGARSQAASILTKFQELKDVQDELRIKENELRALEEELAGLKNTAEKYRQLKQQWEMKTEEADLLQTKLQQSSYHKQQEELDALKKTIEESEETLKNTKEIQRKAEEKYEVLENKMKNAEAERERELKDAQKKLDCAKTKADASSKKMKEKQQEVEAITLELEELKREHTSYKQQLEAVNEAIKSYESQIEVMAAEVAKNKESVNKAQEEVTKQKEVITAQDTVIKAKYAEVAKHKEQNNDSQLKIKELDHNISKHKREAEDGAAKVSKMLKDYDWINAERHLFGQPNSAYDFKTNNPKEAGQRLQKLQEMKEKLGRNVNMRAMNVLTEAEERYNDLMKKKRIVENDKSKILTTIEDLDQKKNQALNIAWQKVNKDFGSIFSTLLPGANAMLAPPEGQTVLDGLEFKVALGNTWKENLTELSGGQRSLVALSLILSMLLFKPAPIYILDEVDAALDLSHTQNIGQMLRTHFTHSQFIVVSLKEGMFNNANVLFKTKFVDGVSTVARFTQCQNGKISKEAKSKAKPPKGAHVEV
Sequence of UniProt Q76KP1 (Q76KP1 whole entry): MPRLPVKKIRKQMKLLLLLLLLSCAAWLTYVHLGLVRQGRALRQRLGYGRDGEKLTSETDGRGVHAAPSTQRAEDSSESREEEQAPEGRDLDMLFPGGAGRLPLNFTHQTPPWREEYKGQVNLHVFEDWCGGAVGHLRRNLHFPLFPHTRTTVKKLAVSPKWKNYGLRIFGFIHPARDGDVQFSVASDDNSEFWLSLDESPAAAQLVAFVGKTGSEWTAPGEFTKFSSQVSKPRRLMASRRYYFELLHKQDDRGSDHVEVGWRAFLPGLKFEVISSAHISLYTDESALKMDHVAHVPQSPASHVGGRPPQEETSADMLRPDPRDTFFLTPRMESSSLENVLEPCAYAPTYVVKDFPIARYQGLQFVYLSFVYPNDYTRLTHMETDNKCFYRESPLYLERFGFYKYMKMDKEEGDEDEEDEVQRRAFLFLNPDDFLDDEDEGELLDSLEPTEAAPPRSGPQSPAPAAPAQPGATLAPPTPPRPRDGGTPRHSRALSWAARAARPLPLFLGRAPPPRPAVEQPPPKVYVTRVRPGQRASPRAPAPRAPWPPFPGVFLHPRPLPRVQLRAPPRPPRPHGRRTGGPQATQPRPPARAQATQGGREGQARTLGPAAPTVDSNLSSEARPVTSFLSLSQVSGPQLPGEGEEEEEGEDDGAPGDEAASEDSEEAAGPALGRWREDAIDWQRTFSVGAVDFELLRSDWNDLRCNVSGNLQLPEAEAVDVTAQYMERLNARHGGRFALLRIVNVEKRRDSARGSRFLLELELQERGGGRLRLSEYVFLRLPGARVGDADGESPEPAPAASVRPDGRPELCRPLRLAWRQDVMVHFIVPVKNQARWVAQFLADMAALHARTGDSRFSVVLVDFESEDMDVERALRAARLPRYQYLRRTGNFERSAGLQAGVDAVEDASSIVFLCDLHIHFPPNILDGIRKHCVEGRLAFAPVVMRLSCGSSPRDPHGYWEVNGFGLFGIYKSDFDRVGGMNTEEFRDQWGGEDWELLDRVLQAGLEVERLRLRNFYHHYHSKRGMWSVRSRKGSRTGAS
Sequence of UniProt Q9BQI0 (Q9BQI0 whole entry): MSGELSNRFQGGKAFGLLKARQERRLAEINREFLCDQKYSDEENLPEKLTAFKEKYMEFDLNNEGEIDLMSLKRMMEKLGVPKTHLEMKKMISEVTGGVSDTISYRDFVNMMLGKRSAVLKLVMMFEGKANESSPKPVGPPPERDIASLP
Sequence of UniProt P55769 (P55769 whole entry): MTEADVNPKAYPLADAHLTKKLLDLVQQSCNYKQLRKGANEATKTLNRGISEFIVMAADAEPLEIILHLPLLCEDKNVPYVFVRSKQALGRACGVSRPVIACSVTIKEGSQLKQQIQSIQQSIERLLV

Turning to NOP56, O00567, the cross-linked residues result in the test with SNU13 is “K396 - K86”.
As to XRCC6, P12956, the cross-linked residues result with XRCC5 is “K317 - K282”.
Take HTATSF1, O43719: in the test with SF3B1, the cross-linked residues entry is reported as “K297 - K333”.
For VIM, P08670, in the test with TPPP3, the cross-linked residues result is “K223 - K48”.
As to EPHX2, P34913, the cross-linked residues result with MEPE is listed as “K55 - K369”.
As for CCT4, P50991, in the test with CCT2, the cross-linked residues entry is on record as “K21 - K522”.
For CLEC4F, Q8N1N0, the cross-linked residues result with AIF1L is “K474 - K129”.
With EPRS1, P07814, the cross-linked residues entry with B4GALNT4 is “K300 - K232”.
TCP1, P17987: in the test with CCT4, the cross-linked residues result is reported as “K126 - K55”.
Take BCL9, O00512: the cross-linked residues entry with TRIM28 is “K1244 - K289”.
Turning to SMC2, O95347, in the test with SMC4, the cross-linked residues result is reported as “K580 - K731”.
